# Measured values taken from PubChem BioAssay (EPA / NIEHS).
# Calls of active or inactive are those of the source. The calls were made as follows: active = hit-call score of the fitted dose curve at least 0.9, where 1 is the maximum; inactive = score below 0.9.
# Assays:
# Conditions in all cases: mRNA level, 48 h; actives raise or lower the signal
# [1] = read-out: Apolipoprotein A-V (APOA5) gene, APOA5 (gene 116519); assay: LTEA_HepaRG_APOA5: Life Technologies and Expression Analysis (LTEA) Assay for Apolipoprotein A-V (APOA5) gene using HepaRG (AID 2283474)
# Procedure, shortened: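 Readout is APOA5 transcript level by qRT-PCR on Fluidigm dynamic arrays, normalized to three housekeeping genes. HepaRG cultures received chemicals for 48 h at up to 100 uM (half-log steps, 0.5% DMSO), with gain or loss scored relative to DMSO.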
# [2] = read-out: Apoptosis regulator Bcl-2 (Homo sapiens) (UniProt P10415); assay: LTEA_HepaRG_BCL2: Life Technologies and Expression Analysis (LTEA) Assay for Bcl-2 gene using HepaRG (AID 2283475)
# Procedure, shortened: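 Each chemical was tested in duplicate on HepaRG cultures held in serum-free induction medium for 48 h, highest concentration 100 uM with half-log dilutions. Transcript levels came from multiplexed qRT-PCR, normalised to housekeeping genes; activity was scored in either direction relative to DMSO.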
# [3] = read-out: Bcl-2 (BID) gene, BID (gene 637); assay: LTEA_HepaRG_BID: Life Technologies and Expression Analysis (LTEA) Assay for Bcl-2 (BID) gene using HepaRG (AID 2283476)
# Procedure, shortened: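 Assay used HepaRG hepatic cells treated 48 h in serum-free medium with half-log dilutions from 100 uM. Endpoint: BID mRNA, qRT-PCR, normalized to ACTB/GAPDH/POLR2A.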
# Caspase-3 (Homo sapiens) = Caspase-3 (Homo sapiens) (UniProt P42574); assay: LTEA_HepaRG_CASP3: Life Technologies and Expression Analysis (LTEA) Assay for cysteine-aspartic acid protease (CASP3) using HepaRG (AID 2283477)
# Procedure, shortened: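 Read-out is CASP3 mRNA level by TaqMan qRT-PCR in human HepaRG cells after 48 h chemical exposure. Eight half-log concentrations topping at 100 uM were tested in 0.5% DMSO; gain or loss was fitted relative to DMSO.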
# [4] = read-out: Cytochrome P450 (CYP24A1), CYP24A1 (gene 1591); assay: LTEA_HepaRG_CYP24A1: Life Technologies and Expression Analysis (LTEA) Assay for Cytochrome P450 (CYP24A1) using HepaRG (AID 2283478)
# Procedure, shortened: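 HepaRG, 48 h chemical exposure, 8-pt half-log CRC from 100 uM, 0.5% DMSO vehicle, duplicates. Endpoint: CYP24A1 mRNA by Fluidigm TaqMan qRT-PCR, normalized ACTB/GAPDH/POLR2A; gain/loss fit vs DMSO.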
# [5] = read-out: cysteine-aspartic acid protease (CASP8), CASP8 (gene 841); assay: LTEA_HepaRG_CASP8: Life Technologies and Expression Analysis (LTEA) Assay for cysteine-aspartic acid protease (CASP8) using HepaRG (AID 2283480)
# Procedure, shortened: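 qRT-PCR readout of CASP8 mRNA, normalized to three housekeeping genes, after 48 h chemical exposure of HepaRG cells; 8-point half-log series, top 100 uM, 0.5% DMSO vehicle. Bidirectional curve fitting against DMSO baseline.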
# [6] = read-out: Cytochrome P450 (CYP2B6), CYP2B6 (gene 1555); assay: LTEA_HepaRG_CYP2B6: Life Technologies and Expression Analysis (LTEA) Assay for Cytochrome P450 (CYP2B6) using HepaRG (AID 2283481)
# Procedure, shortened: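 HepaRG cells plated 48 h, switched to serum-free induction medium, then dosed 48 h (8 points, half-log from 100 uM, 0.5% DMSO). RNA isolated; CYP2B6 expression measured by qRT-PCR; gain or loss fitted relative to DMSO.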
# [7] = read-out: Cytochrome P450 2C19 (Homo sapiens) (UniProt P33261); assay: LTEA_HepaRG_CYP2C19: Life Technologies and Expression Analysis (LTEA) Assay for CYP2C19 using HepaRG (AID 2283482)
# Procedure, shortened: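 Transcript levels of CYP2C19 were quantified by qRT-PCR after HepaRG cells were treated for 48 hours with test chemicals up to 100 uM (eight half-log concentrations, 0.5% DMSO vehicle). Gain or loss of signal was fitted relative to DMSO.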
# CYP2C8 (gene 1558) = assay: LTEA_HepaRG_CYP2C8: Life Technologies and Expression Analysis (LTEA) Assay for CYP2C8 using HepaRG (AID 2283483)
# Procedure, shortened: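 HepaRG (human liver line), 48 h chemical exposure, 8-pt half-log series from 100 uM, 0.5% DMSO vehicle. Readout: CYP2C8 transcript by qRT-PCR, housekeeping-normalized. Bidirectional fit vs DMSO baseline.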
# CYP2C9 (gene 1559) = assay: LTEA_HepaRG_CYP2C9: Life Technologies and Expression Analysis (LTEA) Assay for CYP2C9 using HepaRG (AID 2283484)
# Procedure, shortened: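 HepaRG, 48 h dosing, 8-pt half-log series, top 100 uM, 0.5% DMSO vehicle. Read-out: CYP2C9 transcript by TaqMan qRT-PCR, housekeeping-normalized (ACTB/GAPDH/POLR2A). Gain or loss fitted vs DMSO baseline.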
# CYP2E1 (gene 1571) = assay: LTEA_HepaRG_CYP2E1: Life Technologies and Expression Analysis (LTEA) Assay for CYP2E1 using HepaRG (AID 2283485)
# Procedure, shortened: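 Assay uses 48 h exposure of HepaRG hepatic cells, eight concentrations to 100 uM. Expression of CYP2E1 is quantified by TaqMan qRT-PCR with ACTB, GAPDH and POLR2A normalization; curves fitted in both directions relative to vehicle.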
# CYP4A11 (gene 1579) = assay: LTEA_HepaRG_CYP4A11: Life Technologies and Expression Analysis (LTEA) Assay for CYP4A11 using HepaRG (AID 2283486)
# Procedure, shortened: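 HepaRG, 48 h chem exposure, 8 conc (100 uM top, half-log), 0.5% DMSO vehicle; qRT-PCR readout, housekeeping-gene normalized; bidirectional curve fit vs DMSO baseline.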
# [8] = read-out: Cytochrome P450 3A4 (Homo sapiens) (UniProt P08684); assay: LTEA_HepaRG_CYP3A4: Life Technologies and Expression Analysis (LTEA) Assay for CYP3A4 using HepaRG (AID 2283487)
# Procedure, shortened: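 CYP3A4 transcript measured by TaqMan qRT-PCR and normalized to three housekeeping genes after 48 h chemical exposure of human HepaRG cells. Top concentration 100 uM, half-log steps, 0.5% DMSO vehicle; gain or loss fitted against DMSO baseline.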
# [9] = read-out: DNA damage-inducible transcript 3 (DDIT3), DDIT3 (gene 1649); assay: LTEA_HepaRG_DDIT3: Life Technologies and Expression Analysis (LTEA) Assay for DNA damage-inducible transcript 3 (DDIT3) using HepaRG (AID 2283488)
# Procedure, shortened: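 Eight-point concentration-response (100 uM highest, half-log dilutions) in HepaRG, 48 h, duplicate wells. Endpoint: qRT-PCR mRNA, normalized (ACTB, GAPDH, POLR2A), bidirectional fitting with DMSO as baseline.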
# [10] = read-out: Pro-epidermal growth factor (Homo sapiens) (UniProt P01133); assay: LTEA_HepaRG_EGF: Life Technologies and Expression Analysis (LTEA) Assay for Epidermal growth factor (EGF) using HepaRG (AID 2283489)
# Procedure, shortened: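 HepaRG, 48 h dosing, 100 uM top, half-log x8, 0.5% DMSO. Readout: TaqMan qRT-PCR (Fluidigm array), housekeeping-normalized. Gain or loss of signal fit vs DMSO.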
# [11] = read-out: Early growth response protein 1 (EGR1) transcription factor, EGR1 (gene 1958); assay: LTEA_HepaRG_EGR1: Life Technologies and Expression Analysis (LTEA) Assay for Early growth response protein 1 (EGR1) transcription factor using HepaRG (AID 2283490)
# Procedure, shortened: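 HepaRG, 48 h exposure, 8-pt half-log series from 100 uM, 0.5% DMSO vehicle; EGR1 transcript by TaqMan qRT-PCR (Fluidigm array), housekeeping-normalized; bidirectional fit relative to DMSO baseline.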
# [12] = read-out: Ezrin (EZR), EZR (gene 7430); assay: LTEA_HepaRG_EZR: Life Technologies and Expression Analysis (LTEA) Assay for Ezrin (EZR) using HepaRG (AID 2283491)
# Procedure, shortened: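 HepaRG, 48 h chemical exposure, 8-pt half-log series from 100 uM, 0.5% DMSO vehicle, duplicates. Read-out: EZR mRNA by TaqMan qRT-PCR (Fluidigm array), housekeeping-normalized; bidirectional curve fit vs DMSO baseline.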
# [13] = read-out: Cytochrome P450 3A7 (Homo sapiens) (UniProt P24462); assay: LTEA_HepaRG_CYP3A7: Life Technologies and Expression Analysis (LTEA) Assay for CYP3A7 using HepaRG (AID 2283492)
# Procedure, shortened: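 Human HepaRG liver cells, 48 h post-plating, switched to serum-free induction medium and exposed in duplicate for 48 h. Dosing: 100 uM top, half-log dilutions, 8 points, 0.5% DMSO vehicle. Read-out: CYP3A7 mRNA, gain or loss fitted against DMSO baseline.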
# CYP3A5 (gene 1577) = assay: LTEA_HepaRG_CYP3A5: Life Technologies and Expression Analysis (LTEA) Assay for CYP3A5 using HepaRG (AID 2283493)
# Procedure, shortened: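 Readout was CYP3A5 mRNA by qRT-PCR. HepaRG cultures were exposed for 48 h in serum-free induction medium to chemicals at up to 100 uM, and responses were fitted in both directions relative to DMSO vehicle.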
# [14] = read-out: Cytochrome P450 (CYP1A2), CYP1A2 (gene 1544); assay: LTEA_HepaRG_CYP1A2: Life Technologies and Expression Analysis (LTEA) Assay for Cytochrome P450 (CYP1A2) using HepaRG (AID 2283479)
# Procedure, shortened: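 CYP1A2 transcript induction or loss, quantified by Fluidigm qRT-PCR against three housekeeping genes, was fitted bidirectionally against 0.5% DMSO controls. Human HepaRG cells received eight half-log concentrations from 100 uM over 48 h.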
# Chain of Caspase-3 (Homo sapiens) (P42574 whole entry, looked up): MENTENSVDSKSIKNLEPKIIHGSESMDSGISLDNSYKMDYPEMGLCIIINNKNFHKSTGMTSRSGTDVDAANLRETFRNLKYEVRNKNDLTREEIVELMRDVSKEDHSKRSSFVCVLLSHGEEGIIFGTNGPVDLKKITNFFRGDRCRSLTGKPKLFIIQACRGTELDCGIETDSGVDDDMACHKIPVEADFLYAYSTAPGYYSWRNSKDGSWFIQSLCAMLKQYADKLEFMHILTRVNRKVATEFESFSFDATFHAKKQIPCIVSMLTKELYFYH
# Chain of Cytochrome P450 3A4 (Homo sapiens) (P08684 whole entry, looked up): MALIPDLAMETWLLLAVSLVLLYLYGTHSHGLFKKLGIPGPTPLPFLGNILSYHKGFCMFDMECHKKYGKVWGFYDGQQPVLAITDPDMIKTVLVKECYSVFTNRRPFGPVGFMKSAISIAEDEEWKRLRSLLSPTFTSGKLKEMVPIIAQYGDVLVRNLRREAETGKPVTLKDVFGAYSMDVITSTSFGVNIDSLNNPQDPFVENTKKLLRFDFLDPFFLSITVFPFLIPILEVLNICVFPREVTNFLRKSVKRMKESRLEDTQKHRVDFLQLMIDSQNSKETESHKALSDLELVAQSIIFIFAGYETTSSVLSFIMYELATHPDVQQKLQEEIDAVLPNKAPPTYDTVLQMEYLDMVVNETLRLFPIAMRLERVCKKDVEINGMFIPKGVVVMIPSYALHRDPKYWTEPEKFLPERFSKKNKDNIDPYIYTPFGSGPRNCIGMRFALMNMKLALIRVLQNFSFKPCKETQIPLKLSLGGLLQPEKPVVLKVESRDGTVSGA
# Chain of Cytochrome P450 2C19 (Homo sapiens) (P33261 whole entry, looked up): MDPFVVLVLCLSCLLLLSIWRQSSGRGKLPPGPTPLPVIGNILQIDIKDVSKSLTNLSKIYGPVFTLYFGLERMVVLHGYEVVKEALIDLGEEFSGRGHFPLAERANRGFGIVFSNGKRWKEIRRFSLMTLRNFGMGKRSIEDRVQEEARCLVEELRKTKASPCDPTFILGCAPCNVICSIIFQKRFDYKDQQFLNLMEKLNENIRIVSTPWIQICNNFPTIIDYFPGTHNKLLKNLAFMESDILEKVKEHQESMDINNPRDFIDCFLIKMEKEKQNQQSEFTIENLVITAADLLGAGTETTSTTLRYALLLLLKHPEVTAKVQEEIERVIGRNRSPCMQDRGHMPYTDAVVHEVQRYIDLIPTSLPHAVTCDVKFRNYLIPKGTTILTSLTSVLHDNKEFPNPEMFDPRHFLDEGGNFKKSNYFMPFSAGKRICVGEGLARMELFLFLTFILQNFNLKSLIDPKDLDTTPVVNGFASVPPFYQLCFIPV
# Chain of Apoptosis regulator Bcl-2 (Homo sapiens) (P10415 whole entry, looked up): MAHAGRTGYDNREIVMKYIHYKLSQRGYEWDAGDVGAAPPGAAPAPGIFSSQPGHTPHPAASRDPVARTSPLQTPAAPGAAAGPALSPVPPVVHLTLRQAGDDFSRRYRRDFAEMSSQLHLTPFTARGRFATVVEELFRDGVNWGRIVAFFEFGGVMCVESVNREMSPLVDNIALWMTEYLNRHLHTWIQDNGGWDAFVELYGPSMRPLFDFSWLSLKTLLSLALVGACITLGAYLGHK
# Chain of Cytochrome P450 3A7 (Homo sapiens) (P24462 whole entry, looked up): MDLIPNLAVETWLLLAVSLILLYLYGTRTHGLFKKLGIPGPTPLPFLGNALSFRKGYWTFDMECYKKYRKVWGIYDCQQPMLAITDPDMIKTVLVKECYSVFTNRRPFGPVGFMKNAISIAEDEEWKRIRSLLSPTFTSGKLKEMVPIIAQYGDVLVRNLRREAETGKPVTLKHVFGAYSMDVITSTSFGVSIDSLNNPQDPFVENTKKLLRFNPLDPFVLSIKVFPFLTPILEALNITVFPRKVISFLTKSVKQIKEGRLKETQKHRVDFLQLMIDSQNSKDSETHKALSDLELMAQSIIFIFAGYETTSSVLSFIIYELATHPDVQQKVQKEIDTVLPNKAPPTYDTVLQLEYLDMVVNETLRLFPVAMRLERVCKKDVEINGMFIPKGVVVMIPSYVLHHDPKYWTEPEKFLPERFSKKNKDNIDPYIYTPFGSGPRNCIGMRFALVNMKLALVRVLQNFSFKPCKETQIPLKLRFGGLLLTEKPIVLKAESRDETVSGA
smiles,measurement,setting,value
ClCCOCCCl,outcome,[1],inactive
same,outcome,[2],inactive
same,outcome,[3],inactive
same,outcome,Caspase-3 (Homo sapiens),inactive
same,outcome,[4],inactive
same,outcome,[5],inactive
same,outcome,[6],inactive
same,outcome,[7],inactive
same,outcome,CYP2C8 (gene 1558),inactive
same,outcome,CYP2C9 (gene 1559),inactive
same,outcome,CYP2E1 (gene 1571),inactive
same,outcome,CYP4A11 (gene 1579),inactive
same,outcome,[8],inactive
same,outcome,[9],inactive
same,outcome,[10],inactive
same,outcome,[11],inactive
same,outcome,[12],inactive
same,outcome,[13],inactive
same,outcome,CYP3A5 (gene 1577),inactive
Clc1ccc(Cl)c(Cl)c1,AC50,[1],50 µM (active)
same,outcome,[2],inactive
same,AC50,[3],50 µM (active)
same,AC50,Caspase-3 (Homo sapiens),50 µM (active)
same,outcome,[4],inactive
same,outcome,[5],inactive
same,outcome,[6],inactive
same,outcome,[7],inactive
same,outcome,CYP2C8 (gene 1558),inactive
same,outcome,CYP2C9 (gene 1559),inactive
same,AC50,CYP2E1 (gene 1571),50 µM (active)
same,outcome,CYP4A11 (gene 1579),inactive
same,outcome,[8],inactive
same,AC50,[9],9.92 µM (active)
same,outcome,[10],inactive
same,outcome,[11],inactive
same,outcome,[12],inactive
same,outcome,[13],inactive
same,outcome,CYP3A5 (gene 1577),inactive
Cc1ccc(N)c(N)c1,outcome,[1],inactive
same,outcome,[2],inactive
same,outcome,[3],inactive
same,outcome,Caspase-3 (Homo sapiens),inactive
same,outcome,[4],inactive
same,outcome,[5],inactive
same,AC50,[6],50 µM (active)
same,outcome,[7],inactive
same,outcome,CYP2C8 (gene 1558),inactive
same,outcome,CYP2C9 (gene 1559),inactive
same,AC50,CYP2E1 (gene 1571),50 µM (active)
same,outcome,CYP4A11 (gene 1579),inactive
same,outcome,[8],inactive
same,outcome,[9],inactive
same,outcome,[10],inactive
same,outcome,[11],inactive
same,outcome,[12],inactive
same,AC50,[13],35.9 µM (active)
same,outcome,CYP3A5 (gene 1577),inactive
CCOC(=O)[C@]1(c2ccccc2)Oc2ccccc2[C@@H]1N,AC50,[1],83.3 µM (active)
same,AC50,[2],88.7 µM (active)
same,outcome,[3],inactive
same,outcome,Caspase-3 (Homo sapiens),inactive
same,outcome,[4],inactive
same,outcome,[5],inactive
same,AC50,[6],81.9 µM (active)
same,AC50,[7],78.2 µM (active)
same,outcome,CYP2C8 (gene 1558),inactive
same,AC50,CYP2C9 (gene 1559),74.3 µM (active)
same,AC50,CYP2E1 (gene 1571),75.2 µM (active)
same,AC50,CYP4A11 (gene 1579),79.7 µM (active)
same,AC50,[8],80 µM (active)
same,AC50,[9],76.8 µM (active)
same,AC50,[10],75.6 µM (active)
same,outcome,[11],inactive
same,outcome,[12],inactive
same,AC50,[13],85.4 µM (active)
same,outcome,CYP3A5 (gene 1577),inactive
CCCCOC(=O)c1ccccc1C(=O)OCc1ccccc1,outcome,[1],inactive
same,outcome,[2],inactive
same,outcome,[3],inactive
same,outcome,Caspase-3 (Homo sapiens),inactive
same,outcome,[4],inactive
same,outcome,[5],inactive
same,outcome,[6],inactive
same,outcome,[7],inactive
same,outcome,CYP2C8 (gene 1558),inactive
same,outcome,CYP2C9 (gene 1559),inactive
same,outcome,CYP2E1 (gene 1571),inactive
same,outcome,CYP4A11 (gene 1579),inactive
same,outcome,[8],inactive
same,outcome,[9],inactive
same,outcome,[10],inactive
same,outcome,[11],inactive
same,outcome,[12],inactive
same,outcome,CYP3A5 (gene 1577),inactive
CC(C)(C)C(O)(CCc1ccc(Cl)cc1)Cn1cncn1 (configuration not stated),AC50,[1],79.4 µM (active)
same,AC50,[2],79 µM (active)
same,outcome,[3],inactive
same,outcome,Caspase-3 (Homo sapiens),inactive
same,outcome,[4],inactive
same,AC50,[14],2.92 µM (active)
same,outcome,[5],inactive
same,AC50,[6],91.4 µM (active)
same,AC50,[7],12.1 µM (active)
same,AC50,CYP2C8 (gene 1558),11.4 µM (active)
same,AC50,CYP2C9 (gene 1559),85.9 µM (active)
same,AC50,CYP2E1 (gene 1571),50 µM (active)
same,AC50,CYP4A11 (gene 1579),55.2 µM (active)
same,AC50,[8],2.86 µM (active)
same,outcome,[10],inactive
same,outcome,[12],inactive
same,AC50,[13],2.43 µM (active)
same,outcome,CYP3A5 (gene 1577),inactive
